# Assay results as given in the supplement of paper PMC9446081.
# The whole screen tested about 39,000 compounds, of which about 220 (0.56%) showed activity. The full list was thinned out, with actives kept by preference.
# System: Escherichia coli K-12 BW25113
# Experiment: relative growth (OD600 normalised to plate interquartile mean) (fraction); higher = less growth inhibition, active = 0.2 or less
# Settings: 50 µM; LB; incubation time: overnight (16-24 h)
# 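Also: Wild-type cells incubated without shaking, value is the mean of two biological replicates.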
row,Structure (SMILES),relative growth
1,C[C@H]1CN([C@@H](C)CO)C(=O)c2cc(NC(=O)Cc3ccccc3)ccc2O[C@@H]1CN(C)S(=O)(=O)c1cccs1,0.993 (inactive)
2,C[C@H]1CN([C@@H](C)CO)C(=O)c2cc(NC(=O)CCCCCC(=O)Nc3ccccc3N)ccc2O[C@H]1CN(C)S(=O)(=O)c1cn(C)cn1,1.01 (inactive)
3,CCC(NC(C)C)C(O)c1ccc(O)c(O)c1.CS(=O)(=O)O (configuration not stated),1.04 (inactive)
4,COc1ccc(CNC(=O)C[C@@H]2CC[C@H]3[C@@H](COc4ccc(NC(=O)C5CC5)cc4C(=O)N3C)O2)cc1,1.03 (inactive)
5,C[C@@H]1CN([C@H](C)CO)C(=O)c2cc(NC(=O)Nc3ccc(F)cc3)ccc2O[C@@H](C)CCCCO[C@H]1CN(C)C(=O)C1CCCCC1,1.01 (inactive)
6,CN1CCN(CC(=O)N2c3ccccc3C(=O)Nc3cccnc32)CC1.Cl.Cl,1.08 (inactive)
7,COc1ccc(S(=O)(=O)Nc2ccc3c(c2)CC(=O)N([C@H](C)CO)C[C@H](C)[C@H](CN(C)C(=O)Nc2c(C)noc2C)O3)cc1,1.02 (inactive)
8,CON=C(C(=O)NC1C(=O)N2C(C(=O)O)=C(C[N+]3(C)CCCC3)CSC12)c1csc(N)n1.[Cl-] (configuration not stated),0.0437 (active)
9,C=CC1=C(C(=O)O)N2C(=O)[C@@H](NC(=O)/C(=N\OCC(=O)O)c3csc(N)n3)[C@H]2SC1,0.0479 (active)
10,C[C@@H]1CCCCO[C@@H](CN(C)C(=O)C2CCCCC2)[C@H](C)CN([C@@H](C)CO)C(=O)c2cc(NS(=O)(=O)c3ccccc3)ccc2O1,1.02 (inactive)
11,C=CC(=O)NCCc1ccncc1,1.05 (inactive)
12,C=CC1=C(C(=O)O)N2C(=O)C(NC(=O)C(=NO)c3csc(N)n3)C2SC1 (configuration not stated),0.05 (active)
13,C[C@@H]1CN([C@H](C)CO)C(=O)c2cccc(NS(C)(=O)=O)c2O[C@@H]1CN(C)C(=O)NC1CCCCC1,0.99 (inactive)
14,C[C@@H]1CN([C@@H](C)CO)C(=O)Cc2cc(NC(=O)Cc3cn(C)c4ccccc34)ccc2O[C@H]1CN(C)Cc1ccc(C(=O)Nc2ccccc2N)cc1,0.988 (inactive)
15,CC[C@H](C)C[C@H](C)CCCCCCCCC(=O)N[C@H]1C[C@@H](O)[C@@H](NCCN)NC(=O)[C@@H]2[C@@H](O)CCN2C(=O)[C@H]([C@H](O)CCN)NC(=O)[C@H]([C@H](O)[C@@H](O)c2ccc(O)cc2)NC(=O)[C@@H]2C[C@@H](O)CN2C(=O)[C@H]([C@@H](C)O)NC1=O,0.173 (active)
16,C[C@@H]1CN([C@H](C)CO)C(=O)Cc2cc(NC(=O)Cn3cnnn3)ccc2O[C@H]1CN(C)Cc1ccncc1,0.971 (inactive)
17,Cc1noc(C)c1NC(=O)Nc1ccc2c(c1)C(=O)N([C@H](C)CO)C[C@@H](C)[C@@H](CN(C)C(=O)NC1CCCCC1)OCCCC[C@H](C)O2,1.02 (inactive)
18,COc1ccc(-c2c(C)oc3ccc(Cl)cc23)cc1,0.992 (inactive)
19,CNC1C(OC2OC(CO)C(N)C(O)C2O)OC2CC(N)C(OC3C(N)CC(N)C(O)C3O)OC2C1O.O=S(=O)(O)O (configuration not stated),1.2 (inactive)

row,Structure (SMILES),relative growth
1,Nc1nnc(C(=O)c2ccccc2N)s1,0.951 (inactive)
2,COC1C=COC2(C)Oc3c(C)c(O)c4c(O)c(c(C=NN5CCN(C6CCCC6)CC5)c(O)c4c3C2=O)NC(=O)C(C)=CC=CC(C)C(O)C(C)C(O)C(C)C(OC(C)=O)C1C (configuration not stated),0.0719 (active)
3,O=C(C[C@@H]1CC[C@@H]2[C@H](COC[C@@H](O)CN2S(=O)(=O)c2cccc(Cl)c2)O1)N1CCOCC1,1.01 (inactive)
4,Cn1c(=O)[nH]c(=O)c2c1nc(N1CCN(CC(N)=O)CC1)n2C/C=C/c1ccccc1,0.988 (inactive)
5,C[C@H]1CN([C@@H](C)CO)C(=O)Cc2cc(NC(=O)Nc3ccc4c(c3)OCO4)ccc2O[C@H]1CN(C)S(=O)(=O)c1cn(C)cn1,0.835 (inactive)
6,C[C@@H]1CN([C@H](C)CO)C(=O)c2cc(NC(=O)c3ccncc3)ccc2O[C@@H](C)CCCCO[C@H]1CN(C)Cc1ccc(C(F)(F)F)cc1,1 (inactive)
7,COC1C=COC2(C)Oc3c(C)c(O)c4c(O)c(c(C=NN5CCN(C)CC5)c(O)c4c3C2=O)NC(=O)C(C)=CC=CC(C)C(O)C(C)C(O)C(C)C(OC(C)=O)C1C (configuration not stated),0.0777 (active)
8,CO[C@H]1CN(C)C(=O)c2cc(NS(=O)(=O)CC(F)(F)F)ccc2OC[C@@H](C)N(Cc2nccs2)C[C@@H]1C,0.962 (inactive)
9,Cc1cn([C@H]2CC[C@@H](CO)O2)c(=O)[nH]c1=O,0.531 (inactive)
10,Nc1cc[nH]c(=O)n1,0.997 (inactive)
11,C[C@H]1CN([C@@H](C)CO)C(=O)CCCn2cc(nn2)CO[C@@H]1CN(C)S(=O)(=O)c1cccc(C#N)c1,0.987 (inactive)
12,CN1CCC[C@H]1CO,0.919 (inactive)
13,C[C@H](NC(=O)C[C@H]1C=C[C@@H](NC(=O)CN2CCOCC2)[C@H](CO)O1)c1ccccc1,1 (inactive)
14,Cc1noc(C)c1NC(=O)N(C)C[C@H]1OCCCC[C@@H](C)Oc2ccc(NC(=O)C3CCCCC3)cc2C(=O)N([C@@H](C)CO)C[C@H]1C,0.976 (inactive)
15,CC1(C)SC2C(NC(=O)C(C(=O)[O-])c3ccccc3)C(=O)N2C1C(=O)[O-].[Na+].[Na+] (configuration not stated),1.1 (inactive)
16,Cc1c(N)nc([C@H](CC(N)=O)NC[C@H](N)C(N)=O)nc1C(=O)N[C@H](C(=O)N[C@H](C)[C@@H](O)[C@H](C)C(=O)N[C@H](C(=O)NCCc1nc(-c2nc(C(=O)NCCCNCCCCN)cs2)cs1)[C@@H](C)O)[C@@H](O[C@@H]1O[C@@H](CO)[C@@H](O)[C@H](O)[C@@H]1O[C@@H]1O[C@H](CO)[C@@H](O)[C@H](OC(N)=O)[C@@H]1O)c1c[nH]cn1,0.0715 (active)
17,C[C@@H]1CN([C@@H](C)CO)C(=O)Cc2cc(NC(=O)Nc3ccccc3)ccc2O[C@@H]1CN(C)Cc1ccc(Oc2ccccc2)cc1,0.967 (inactive)
18,COc1c(N2CC3CCCNC3C2)c(F)cc2c(=O)c(C(=O)O)cn(C3CC3)c12.Cl (configuration not stated),0.0459 (active)
